# Laboratory results: the supplement of paper PMC6555819
# Tested on: VDR:RXRa (NR concentration 270 nM, RXRa partner concentration 90 nM)
# Assay: PBM binding z-score (relative to random genomic background probes); higher = stronger binding; sequences stand for … in GC…GCGATTGACAGCGTAGAATGAAGG
# Protocol: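 Protein-binding microarray (Agilent 4x180K custom design, double-stranded 60-nt probes: 5' GC cap, 34-nt variable region, 24-nt constant primer region; full probe sequence given). Purified or IVT nuclear receptor:RXRα heterodimers (3:1 NR:RXRα, mostly 270:90 nM) or homodimers were incubated for 1 h in PBS with 2% milk and no ligand, then detected with Alexa488 antibodies. Fluorescence from o1-orientation probes (~5 replicates averaged) was converted to z-scores against 500 random hg19 background probes. Variable regions are seed direct-repeat (DR0–DR5) sites, all their single-nucleotide variants and half-site ablations.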
row,Sequence,PBM binding z-score
1,TCATATAGGTAAACAGGTGAAATTCCGTAAGTTA,1.35
2,GATACAGGGTCAGCTAGAGGCCAGAATATGGAAA,3.19
3,CCTGCTAGGCCATGGTCAGCTAATCTACAGTATG,-0.543
4,ATCGAAAAGTCGTGAGGTGAGTATACAGAAAGGC,-0.173
5,TCTCCGAGGACACGAAAGGTCAGAGCTCGACATC,3.72
6,CAAACTAGGTCACAGGTCAAAGTCGAGCCAACCA,4.33
7,CAAACTAGGTCAAGAAGTCAAAGTCCGCTTCCCG,1.93
8,TCTAGGTGGTCAAAGGTCACACACTCGAAATGCG,5.38
9,CCTACTGGGCCAAAGGTCATTAATTCCAATGCTC,4.22
10,CCTACTGGTCCAAAAAGGTCATTGATGCCGATAA,4.99
11,CGTTACGGGTCACTCCAGGTTATAGCATCGGAGT,4.5
12,CTCGAAAGGTCGTGATCAGGTGAGTATACCAAAC,3.22
13,ACCTCTAGGTAAAGTTCAGTGAAAGATCGATAGA,0.835
14,TGTACAGGGTCAAAGGCCAGAGTACGAATGTCGA,4.59
15,AGTATTAGTTGACTTAGGGCAACCGATACGACGC,0.573
16,AATACAGGGTCACTAGGCCAGAGGAGGTACGAAT,4.09
17,ACTACAGGGTCATCGTAGGCCAGAGTACGCACAG,5.05
18,TAGCCTAGGTCAGATAGGGCCAGTATACGCTATA,1.11
19,TAGCCTAGGTCATGCGGGCGAGTATAGTGTCGGC,1.72
20,ACTTACGGGTCAACTAGGTTATAGCACGCGTATA,5.88

row,Sequence,PBM binding z-score
1,CCGACTGGGGCAAGGTTCCCATAACGCACAGCCA,-0.47
2,ATATGTAGGTTACATCCGGGTCATTGAGGCTATG,5.02
3,TAGCCTAGGTCATGGGCAAGTATACCACGCGAAC,2.13
4,AGAATGAGGTTATTACGATCAGGGAATTGCGGTC,1.99
5,AGTCAAAGTTCACTAGGAAACGTAAGATTCAGCT,3.48
6,ATCTCTGGGTAAAGATAGTTCAGTGAATGCAAAT,0.896
7,TCATCTAGGTAAATGCTAGGTGAAAGTCCGATCT,0.555
8,GCTATTAGTTGAAAGTGCAACCGAATGATTCTCG,0.133
9,GGAACGAGGGCATTCGAGTTGAGAGCATGGCGAT,3.07
10,CGTGCAAGGTCAAGGTCAGTGAAAGAGACTCGAA,4.83
11,ATATGTAGGGTAGCTGGGGTCATTCAGACTAGGC,5.75
12,CGGAGTAGGTTATGGGGCATTCAGGCAACGGTGA,0.00597
13,ATCGAACGGTCGTGAGGTGAGTATACAGAAAGGC,-0.0539
14,CCTACTGGGCCAGAAAGGTCATTGATGCCGATAA,4.91
15,ACAGACAGGTGTTGAAGGTAACTCAGGCTATCAT,-0.203
16,CCTACTGGCCCATCAGGTCATTGATATCAACGTT,1.78
17,TGCCAAAGTTCAAAGGTAACGTAAGTATCCACAC,4.97
18,CTACCAAGGTGAACAAGGTTGTTGATTACTATTC,4.05
19,GGATATAGGTAATACAAGGTGAAAGTCCGATTGT,0.64
20,TCTTGTAGATCAGCAGGTTAAGAGAGCTGGCCAA,0.132
